Test results published in ChEMBL document CHEMBL3988442, “University of Dundee, Small-Polar-MMV Screening Library” (2021).
For some of these results: Results with a measured potency or affinity are listed apart.

Target: Protein translocase subunit SecA (Escherichia coli (strain K12)) (UniProt P10408)
Assay: Assay to Identify E. coli SecA ATPase Inhibitors
Assay type: functional
Design: scale not given: direction of the effect not stated beside the values
Details: 30 µM

Sequence of Protein translocase subunit SecA (Escherichia coli (strain K12)) (P10408 whole entry): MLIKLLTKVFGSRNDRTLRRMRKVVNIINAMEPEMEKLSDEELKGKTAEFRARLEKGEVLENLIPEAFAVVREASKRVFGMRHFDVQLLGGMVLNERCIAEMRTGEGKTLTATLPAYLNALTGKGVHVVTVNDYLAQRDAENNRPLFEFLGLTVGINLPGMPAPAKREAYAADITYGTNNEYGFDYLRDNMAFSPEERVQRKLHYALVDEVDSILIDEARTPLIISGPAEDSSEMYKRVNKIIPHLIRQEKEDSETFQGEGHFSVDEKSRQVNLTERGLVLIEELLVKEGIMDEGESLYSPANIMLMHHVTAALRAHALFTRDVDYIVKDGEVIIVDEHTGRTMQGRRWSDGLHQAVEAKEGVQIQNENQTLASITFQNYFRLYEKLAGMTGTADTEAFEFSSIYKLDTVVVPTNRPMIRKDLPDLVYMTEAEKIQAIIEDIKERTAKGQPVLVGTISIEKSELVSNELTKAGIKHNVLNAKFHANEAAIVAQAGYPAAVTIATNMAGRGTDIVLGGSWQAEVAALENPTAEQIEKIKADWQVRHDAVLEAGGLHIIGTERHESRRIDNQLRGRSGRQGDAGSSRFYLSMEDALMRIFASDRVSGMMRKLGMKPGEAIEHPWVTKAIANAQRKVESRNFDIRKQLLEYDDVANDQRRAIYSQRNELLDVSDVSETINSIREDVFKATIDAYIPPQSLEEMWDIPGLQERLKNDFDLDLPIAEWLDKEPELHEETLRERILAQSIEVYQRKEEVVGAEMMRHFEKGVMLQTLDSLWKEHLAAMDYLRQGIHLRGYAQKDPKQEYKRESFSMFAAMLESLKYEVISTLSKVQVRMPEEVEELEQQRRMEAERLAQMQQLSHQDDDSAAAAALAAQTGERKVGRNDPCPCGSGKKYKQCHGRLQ

| Compound | Percent Effect [%] |
| --- | --- |
| O=C(O)C1(Cc2cc(-c3cccc(F)c3)no2)CCOCC1 | -3.27 |
| COc1ccc(C2(NC(=O)CCn3cncn3)CCCCC2)cc1 | -4.12 |
| CCC(CNC(=O)Nc1cnn(CC)c1)N1CCCC1 (configuration not stated) | 0.765 |
| CC1CCCCN1CCNC(=O)c1ccn(-c2ccc(F)cc2)n1 (configuration not stated) | -2.64 |
| CN1CCCC(c2cccc(Cc3ccccc3Cl)n2)C1 (configuration not stated) | -3.49 |
| COCC1CN(C(=O)CNC(C)=O)Cc2ncnn2C1 (configuration not stated) | -4.16 |
| CCN(Cc1nc(C(C)C)no1)Cc1cccs1 | -3.02 |
| CCc1nc(CN2CCCN(c3nc4ccccc4o3)CC2)no1 | 7.05 |
| CC(NC(=O)Cn1cccn1)c1cccnc1 (configuration not stated) | -4.41 |
| COCc1ccccc1NC(=O)[C@@H]1CCCN1C(=O)c1ccco1 | -0.218 |
| CCc1nnc2n1CCN(CC(=O)Nc1sccc1C#N)C2 | -4.04 |
| COCC1CCN(C(=O)c2cccc(S(=O)(=O)NCC3(C)COC3)c2)C1 (configuration not stated) | -8.36 |
| CC(C)N1CCC(NCc2cccnc2N(C)Cc2ccccc2)CC1 | -6.5 |
| CCc1cnc(CN(C)C2CCN(CCc3cccs3)C2)o1 (configuration not stated) | -4.76 |
| CN(CCn1nc2ccccn2c1=O)CC(=O)N1CCCC1 | -5.53 |
| Cc1ccc(-c2csc(N)c2C#N)cc1 | -0.493 |
| O=C(NCCN1CCOCC1)c1ccc(-n2ccc3ccccc32)s1 | -2.64 |
| Cc1cnn(CC2CN(c3ncnc4ccccc34)CCO2)c1 (configuration not stated) | -1.94 |
| O=S(=O)(Cc1ccccc1)NCc1ccco1 | -2.2 |

Target: T1, Ubiquitin-activating enzyme e1, putative (Leishmania donovani (strain BPK282A1)) (UniProt E9BSI1)
T1 sequence (whole entry): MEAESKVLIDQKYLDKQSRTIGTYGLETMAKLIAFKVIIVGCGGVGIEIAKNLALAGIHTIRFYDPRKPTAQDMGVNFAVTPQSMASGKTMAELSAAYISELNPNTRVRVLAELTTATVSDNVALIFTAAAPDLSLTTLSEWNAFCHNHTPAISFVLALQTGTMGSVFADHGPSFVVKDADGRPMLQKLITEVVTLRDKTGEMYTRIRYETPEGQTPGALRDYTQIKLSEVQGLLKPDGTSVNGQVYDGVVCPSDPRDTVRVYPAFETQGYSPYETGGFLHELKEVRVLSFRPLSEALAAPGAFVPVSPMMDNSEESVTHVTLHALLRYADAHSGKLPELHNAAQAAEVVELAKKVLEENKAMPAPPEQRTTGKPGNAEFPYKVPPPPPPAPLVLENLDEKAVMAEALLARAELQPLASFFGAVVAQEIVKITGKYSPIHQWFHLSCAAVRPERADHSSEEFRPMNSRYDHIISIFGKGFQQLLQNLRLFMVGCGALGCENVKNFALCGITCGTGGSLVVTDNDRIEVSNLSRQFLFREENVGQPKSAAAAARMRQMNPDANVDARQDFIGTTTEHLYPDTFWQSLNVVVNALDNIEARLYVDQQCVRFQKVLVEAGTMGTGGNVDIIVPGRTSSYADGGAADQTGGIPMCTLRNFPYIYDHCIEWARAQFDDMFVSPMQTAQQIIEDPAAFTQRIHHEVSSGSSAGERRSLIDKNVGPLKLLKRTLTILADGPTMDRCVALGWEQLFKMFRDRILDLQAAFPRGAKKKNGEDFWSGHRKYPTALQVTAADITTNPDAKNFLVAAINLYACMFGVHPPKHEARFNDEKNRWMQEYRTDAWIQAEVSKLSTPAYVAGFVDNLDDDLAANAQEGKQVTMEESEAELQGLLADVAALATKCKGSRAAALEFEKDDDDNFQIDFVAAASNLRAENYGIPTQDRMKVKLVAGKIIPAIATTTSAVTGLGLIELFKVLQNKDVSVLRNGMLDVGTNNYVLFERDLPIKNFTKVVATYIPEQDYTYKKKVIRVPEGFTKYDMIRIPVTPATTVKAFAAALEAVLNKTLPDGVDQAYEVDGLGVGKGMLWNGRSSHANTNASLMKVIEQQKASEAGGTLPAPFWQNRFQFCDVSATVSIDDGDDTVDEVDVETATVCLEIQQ
Assay: Leishmania donovani Ubiquitin Activating Enzyme (LdE1)
Assay type: functional
Design: scale not given: direction of the effect not stated beside the values
Details: 30 µM

| Compound | Percent Effect [%] |
| --- | --- |
| COc1cc(CNCCc2nc(C)cs2)cc2c1OCCO2 | 5.26 |
| Cc1ccc(CN(Cc2ccccn2)C2CC(C)(C)NC(C)(C)C2)s1 | -4.05 |
| CCc1ccccc1C(=O)N1CCN(S(C)(=O)=O)[C@@H](C)C1 | 2.74 |
| COCCN(Cc1ccc(F)cc1Cl)C(=O)c1ccc(=O)[nH]n1 | 6.94 |
| CC(Oc1ccccc1C(F)(F)F)C(=O)NCC(N)=O (configuration not stated) | 5.41 |
| Cc1cc(-c2cnc(N3CCNC(=O)C3)nc2-c2ccc(C)o2)on1 | 21.3 |
| Cc1csc(CNC(=O)NCCc2ccc3c(c2)OCCO3)n1 | 13 |
| O=C1COC2(CCN(CC3CC3)CC2)CN1c1ccccc1 | 2.74 |
| COc1ccc(CCN2CCC(N3CCN(C)C3=O)CC2)cc1 | 13 |
| CCOC(=O)c1c(NC(=O)CN2CCN(C(C)=O)CC2)sc2c1CCC2 | 7.89 |
| CC(C)(C(=O)NCC(N)=O)c1ccccc1F | -1.39 |
| COc1c(CNCCNC(=O)Cc2ccc(F)cc2)c(C)nn1C | 13.5 |
| Cc1ccc(C(=O)N2CCO[C@H]3[C@@H](OCc4ccccn4)CC[C@@H]32)o1 | 10.4 |
| CN1N=C(C(=O)NCc2ccc3c(c2)CCCN3C)CCC1=O | 8.86 |
| Cc1ccc(CCC(=O)N(C)CCN2CCOCC2)c(C)c1 | -5.26 |
| c1cnnc(N2CCCC2CNCc2nc3ccccc3o2)c1 (configuration not stated) | 2.74 |
| Cc1nc(C(=O)N2CCCC2c2c(C)nn(C)c2C)ccc1C#N (configuration not stated) | -1.27 |
| Cc1noc([C@H]2C[C@@H]3CCN(CC4CC4)C[C@H]3O2)n1 | 7.79 |
| CCOCC(=O)N1C[C@@H](NC(C)=O)[C@H](c2ccc(OC)cc2)C1 | 5.33 |
| CCN1CC2(CCNCC2)COc2ccccc2S1(=O)=O | 6.67 |

| Compound | Percent Effect [%] |
| --- | --- |
| O=C(O)C1(Cc2cc(-c3cccc(F)c3)no2)CCOCC1 | 6.76 |
| COc1ccc(C2(NC(=O)CCn3cncn3)CCCCC2)cc1 | 9.46 |
| CCC(CNC(=O)Nc1cnn(CC)c1)N1CCCC1 (configuration not stated) | 17.7 |
| CC1CCCCN1CCNC(=O)c1ccn(-c2ccc(F)cc2)n1 (configuration not stated) | 18.9 |
| CN1CCCC(c2cccc(Cc3ccccc3Cl)n2)C1 (configuration not stated) | -4.05 |
| COCC1CN(C(=O)CNC(C)=O)Cc2ncnn2C1 (configuration not stated) | 7.79 |
| CCN(Cc1nc(C(C)C)no1)Cc1cccs1 | 7.79 |
| CCc1nc(CN2CCCN(c3nc4ccccc4o3)CC2)no1 | 13 |
| CC(NC(=O)Cn1cccn1)c1cccnc1 (configuration not stated) | 8 |
| COCc1ccccc1NC(=O)[C@@H]1CCCN1C(=O)c1ccco1 | 9.72 |
| CCc1nnc2n1CCN(CC(=O)Nc1sccc1C#N)C2 | 10.5 |
| COCC1CCN(C(=O)c2cccc(S(=O)(=O)NCC3(C)COC3)c2)C1 (configuration not stated) | 5.41 |
| CC(C)N1CCC(NCc2cccnc2N(C)Cc2ccccc2)CC1 | 5.33 |
| CCc1cnc(CN(C)C2CCN(CCc3cccs3)C2)o1 (configuration not stated) | 15.8 |
| CN(CCn1nc2ccccn2c1=O)CC(=O)N1CCCC1 | 0 |
| Cc1ccc(-c2csc(N)c2C#N)cc1 | 6.67 |
| O=C(NCCN1CCOCC1)c1ccc(-n2ccc3ccccc32)s1 | 10.4 |
| Cc1cnn(CC2CN(c3ncnc4ccccc34)CCO2)c1 (configuration not stated) | -7.59 |
| O=S(=O)(Cc1ccccc1)NCc1ccco1 | -1.39 |

Target: AMP-activated protein kinase, AMPK (Homo sapiens) (UniProt P54646+O43741+P54619+Q9UGJ0+Q9Y478+Q13131+Q9UGI9)
Assay: AMP-dependent Kinase enzyme assay. An in vitro enzyme assay that detects ADP turnover that is directly proportional to AMPK activity. This uses naive AMPK that is activated during the assay with MK-8722
Assay type: functional
Design: scale not given: direction of the effect not stated beside the values
Details: 30 µM

| Compound | Percent Effect [%] |
| --- | --- |
| COc1cc(CNCCc2nc(C)cs2)cc2c1OCCO2 | 1.5 |
| Cc1ccc(CN(Cc2ccccn2)C2CC(C)(C)NC(C)(C)C2)s1 | 8.17 |
| CCc1ccccc1C(=O)N1CCN(S(C)(=O)=O)[C@@H](C)C1 | 0.603 |
| COCCN(Cc1ccc(F)cc1Cl)C(=O)c1ccc(=O)[nH]n1 | -10.2 |
| CC(Oc1ccccc1C(F)(F)F)C(=O)NCC(N)=O (configuration not stated) | 0.686 |
| Cc1cc(-c2cnc(N3CCNC(=O)C3)nc2-c2ccc(C)o2)on1 | 3.79 |
| Cc1csc(CNC(=O)NCCc2ccc3c(c2)OCCO3)n1 | -2.69 |
| O=C1COC2(CCN(CC3CC3)CC2)CN1c1ccccc1 | -5.09 |
| COc1ccc(CCN2CCC(N3CCN(C)C3=O)CC2)cc1 | 0.0857 |
| CCOC(=O)c1c(NC(=O)CN2CCN(C(C)=O)CC2)sc2c1CCC2 | 9.52 |
| CC(C)(C(=O)NCC(N)=O)c1ccccc1F | -0.917 |
| COc1c(CNCCNC(=O)Cc2ccc(F)cc2)c(C)nn1C | 1.18 |
| Cc1ccc(C(=O)N2CCO[C@H]3[C@@H](OCc4ccccn4)CC[C@@H]32)o1 | -8.74 |
| CN1N=C(C(=O)NCc2ccc3c(c2)CCCN3C)CCC1=O | 30.5 |
| Cc1ccc(CCC(=O)N(C)CCN2CCOCC2)c(C)c1 | 4.45 |
| c1cnnc(N2CCCC2CNCc2nc3ccccc3o2)c1 (configuration not stated) | -3.71 |
| Cc1nc(C(=O)N2CCCC2c2c(C)nn(C)c2C)ccc1C#N (configuration not stated) | 7.49 |
| Cc1noc([C@H]2C[C@@H]3CCN(CC4CC4)C[C@H]3O2)n1 | 4.66 |
| CCOCC(=O)N1C[C@@H](NC(C)=O)[C@H](c2ccc(OC)cc2)C1 | -8.83 |
| CCN1CC2(CCNCC2)COc2ccccc2S1(=O)=O | 7.12 |

| Compound | Percent Effect [%] |
| --- | --- |
| O=C(O)C1(Cc2cc(-c3cccc(F)c3)no2)CCOCC1 | 11.7 |
| COc1ccc(C2(NC(=O)CCn3cncn3)CCCCC2)cc1 | 4.65 |
| CCC(CNC(=O)Nc1cnn(CC)c1)N1CCCC1 (configuration not stated) | -9.29 |
| CC1CCCCN1CCNC(=O)c1ccn(-c2ccc(F)cc2)n1 (configuration not stated) | 3.92 |
| CN1CCCC(c2cccc(Cc3ccccc3Cl)n2)C1 (configuration not stated) | 7.5 |
| COCC1CN(C(=O)CNC(C)=O)Cc2ncnn2C1 (configuration not stated) | 5.62 |
| CCN(Cc1nc(C(C)C)no1)Cc1cccs1 | -1.84 |
| CCc1nc(CN2CCCN(c3nc4ccccc4o3)CC2)no1 | -1.96 |
| CC(NC(=O)Cn1cccn1)c1cccnc1 (configuration not stated) | -4.08 |
| COCc1ccccc1NC(=O)[C@@H]1CCCN1C(=O)c1ccco1 | -5.33 |
| CCc1nnc2n1CCN(CC(=O)Nc1sccc1C#N)C2 | -7.74 |
| COCC1CCN(C(=O)c2cccc(S(=O)(=O)NCC3(C)COC3)c2)C1 (configuration not stated) | 0.667 |
| CC(C)N1CCC(NCc2cccnc2N(C)Cc2ccccc2)CC1 | -5.44 |
| CCc1cnc(CN(C)C2CCN(CCc3cccs3)C2)o1 (configuration not stated) | -3.51 |
| CN(CCn1nc2ccccn2c1=O)CC(=O)N1CCCC1 | 6.84 |
| Cc1ccc(-c2csc(N)c2C#N)cc1 | -1.04 |
| O=C(NCCN1CCOCC1)c1ccc(-n2ccc3ccccc32)s1 | 4.76 |
| Cc1cnn(CC2CN(c3ncnc4ccccc34)CCO2)c1 (configuration not stated) | 1.23 |
| O=S(=O)(Cc1ccccc1)NCc1ccco1 | 13.3 |
